# From PubChem
# This excerpt belongs to a sample that is enriched for hits.
# TSHR agonist – qHTS Assay for Agonists of the Thyroid Stimulating Hormone Receptor; HEK293-CNG-TSHR cells (CNG channel as cAMP sensor), membrane potential dye, cAMP; Potency, µM (top dose mostly 57.1 µM), for the others: at the highest dose activation, usual class: activators; Thyrotropin receptor (Homo sapiens), P16473; 0.48% of 73,000 active; active = well fitted activation curve with a large enough effect in the main read-out, with a control signal flat, not every such curve was filed as active; inconclusive = small, poorly fitted or top-dose-only effect, or a change in a side signal; inactive = no such curve, though single readings can be large or run the other way; % of control where 0% means no effect;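 also: the control signal comes from parental cells without the receptor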
# Target sequence (P16473 whole entry, looked up): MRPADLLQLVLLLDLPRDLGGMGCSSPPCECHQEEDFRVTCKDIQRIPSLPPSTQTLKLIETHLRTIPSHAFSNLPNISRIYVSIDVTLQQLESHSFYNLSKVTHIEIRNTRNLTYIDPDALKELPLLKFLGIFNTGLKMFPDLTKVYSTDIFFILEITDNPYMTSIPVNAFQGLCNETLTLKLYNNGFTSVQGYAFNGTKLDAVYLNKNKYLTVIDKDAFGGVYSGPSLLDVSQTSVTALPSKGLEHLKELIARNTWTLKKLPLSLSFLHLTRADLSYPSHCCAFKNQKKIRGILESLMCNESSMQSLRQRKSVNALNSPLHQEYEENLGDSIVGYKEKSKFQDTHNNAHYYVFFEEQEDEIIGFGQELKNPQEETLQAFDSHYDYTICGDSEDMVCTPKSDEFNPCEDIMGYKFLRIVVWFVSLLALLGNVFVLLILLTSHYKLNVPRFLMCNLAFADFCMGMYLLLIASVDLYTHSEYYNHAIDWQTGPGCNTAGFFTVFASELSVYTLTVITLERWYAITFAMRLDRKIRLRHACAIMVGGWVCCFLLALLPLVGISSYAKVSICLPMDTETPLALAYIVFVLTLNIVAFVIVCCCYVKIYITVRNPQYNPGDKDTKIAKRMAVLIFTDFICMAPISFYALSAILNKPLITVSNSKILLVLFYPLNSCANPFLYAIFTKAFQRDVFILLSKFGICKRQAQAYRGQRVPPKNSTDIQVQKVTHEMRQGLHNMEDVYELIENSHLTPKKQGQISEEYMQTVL
#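 HEK 293 cells stably expressing TSHR and a cAMP-gated CNG channel; parental CNG-only cells as counterscreen. Cells preloaded 60 min with membrane potential dye plus 100 uM RO 20-1724, then compound 30 min; fluorescence read at 590 nm.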
# Peg3 imprint – qHTS Assay for Compounds that Induce Erasure of Genomic Imprints | AID 1948, 2009 | 0.02% of 110,000 active | mouse ES Peg3-LacZ reporter, beta-gal luminescence, 40 h | Potency, µM (series often up to 60.7 µM), without a hit: top-dose activity change, positive = activation, most hits filed as activators
#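 Readout: BetaGlo luminescence (5 min, room temp) for LacZ from the normally silent maternal Peg3 allele in female Peg3LacZ-Neo ES cells. Cells 300/well, 40 h, 37C, 5% CO2. Data normalized per plate to negative controls.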
# HEK293 cAMP ctrl – qHTS Assay for Agonists of the Thyroid Stimulating Hormone Receptor: Activators of Intracellular cAMP Concentrations in Parental HEK 293; parental HEK293 CNG cAMP sensor, membrane potential fluorescence; 2.5% of 73,000 active; Potency, µM (titrated, usually from 57.1 µM), inactives show at the highest dose activation, usual class: activators; also: % of control where 0% means no effect; nearly all actives have a fitted effect of over 55% in size
#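 Parental HEK 293 cells stably expressing a cAMP-gated CNG channel were loaded with membrane potential dye containing 100 uM RO 20-1724 for 60 min. Compound added for 30 min; depolarization read as fluorescence intensity at 590 nm.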
# Numbers without * were called inactive; u = inconclusive; x = no result shown; [ ] = dose if it differs, or a comment. Unless noted, calls follow the shape of the dose curve; as a rule, active = well fitted activation curve with a large enough effect; inconclusive = small, poorly fitted or top-dose-only effect; inactive = no such curve, though single readings can be large or run the other way. Potency is read from the fitted curve at half-maximal effect.
SMILES,TSHR agonist,Peg3 imprint,HEK293 cAMP ctrl
CNc1ncnc2ccc(-c3ccccc3CN(C)C)cc12,11.1%,-23.6%,6.0%
Cc1nc2cnc(N3CCOCC3)nc2n(CCc2ccccc2)c1=O,u,-7.4%,3.16µM*
COC(=O)c1ccc(CSc2nnc(NCc3ccccc3)s2)o1,6.1%,3.8%,17.1%
COC(=O)[C@@]1(Cc2ccc(OC)cc2)[C@H]2c3cc(C(=O)N(C)C)n(Cc4ccc(S(C)(=O)=O)cc4)c3C[C@H]2CN1C(=O)c1ccccc1,u,-12.7%,u
CC(C)(C)NC(=O)C(c1ccncc1)N(Cc1cccs1)C(=O)Cn1nnc(-c2cccs2)n1 (centres undefined),u,-7.1%,20µM*
COc1ccc(-c2nc(SCC(=O)Nc3c(C)cc(C)cc3C)n[nH]2)cc1,x,3.3%[10.9 µM],x
Cc1ccc(OCC(=O)Nc2sc3c(c2C(N)=O)CCCC3)c(C(C)(C)C)c1,x,-12.9%[10.9 µM],x
CC(=O)NC(N1CCCCC1)C(F)(F)C(F)(F)C(F)(F)C(F)F (centres undefined),1.2%,-3.7%,-1.3%
CCc1cc(=O)oc2c(C)c3c(cc12)CN(CCc1ccccc1)CO3,x,-6.6%[10.9 µM],x
COc1cc(C2NC(=O)NC(c3ccccc3)=C2C(C)=O)ccc1OCC(=O)O (centres undefined),u,-26.0%,31.6µM*
CN1CCc2cc(Cl)c(O)cc2[C@@H](c2ccccc2)C1,u,-14.1%,25.1µM*
CCN(CC)S(=O)(=O)c1cccc(-c2nnc(SCCOc3ccc(Cl)cc3)o2)c1,u,-15.7%,u
Cc1cc(C)cc(OCCOCCn2c(-c3ccc(Cl)cc3)nc3ccccc3c2=O)c1,x,-13.3%[10.9 µM],x
CO[C@H]1COC(=O)C/C=C\[C@H](C)COC(=O)[C@@H](C)NC(=O)C/C=C\[C@@H]1C,-2.2%[11.4 µM],x,-5.6%[11.4 µM]
Cc1ccc(S(=O)(=O)N2CCCCC2C(=O)NCc2ccco2)cc1 (centres undefined),15.8µM*,-6.6%,3.3%
Cc1ccc(C)c(-n2c(SCC(=O)Nc3nnc(C)s3)nnc2-c2ccoc2C)c1,u,-13.8%,2.51µM*
Cc1noc(C)c1CSc1nnc(-c2ccccc2)n1Cc1ccco1,u,-13.3%,15.8µM*
CCN(CC)S(=O)(=O)c1ccc(-c2nnc(SCc3nnc(-c4ccc(C)cc4)o3)o2)cc1,21.0%,3.8%,27.1%
Cc1ccc(NC(=O)OCC(F)(F)C(F)F)cc1NC(=O)OCC(F)(F)C(F)F,-14.6%[11.4 µM],-20.6%,-14.1%[11.4 µM]
COc1ccc(Cn2nnnc2CN(Cc2cc3ccc(C)cc3[nH]c2=O)C2CCCC2)cc1,u,-13.1%,u
CC(=O)c1cccc(NC(=O)c2noc3c2CSc2ccccc2-3)c1,x,7.1%[10.9 µM],x
COc1ccc(-c2c3c(=O)n(C)c(=O)n(C)c3cn2-c2cc(OC)ccc2OC)cc1,25.1µM*,-13.9%,13.6%
Cc1cc(OCC(=O)NCc2nc(-c3ccccc3)no2)c(C)cc1Br,u,-2.2%,31.6µM*
COc1cccc(NC(=O)c2nnn(Cc3ccc(OC)c(Br)c3)c2N)c1,x,-7.3%[10.9 µM],x
Cc1ccc(Cl)cc1NC(=O)c1cc(-c2ccc3c(c2)OCCO3)on1,x,-26.5%[10.9 µM],x
SMILES,TSHR agonist,Peg3 imprint,HEK293 cAMP ctrl
COc1ccc2oc(C(=O)OCC(=O)c3ccc4c(c3)OCCO4)c(C)c2c1,u,u,20µM*
CC(NC(=O)C(C)(C)C)c1nc2ccccc2n1C (centres undefined),-1.6%[11.4 µM],-8.7%,2.6%
COc1cc(Nc2nn(-c3ccc(OC(F)(F)F)cc3)nc2C(C)=O)cc(OC)c1,x,-10.6%[10.9 µM],x
CCOC(=O)c1sc(N)c(C(=O)Nc2ccc(C)cc2C)c1C,-10.7%,x,-11.3%
O=C(CSc1nnc(-c2ccc(Br)o2)n1Cc1ccccc1)c1ccccc1F,u,-14.3%,20µM*
COC(=O)[C@@]1(Cc2ccccc2)[C@H]2c3cc(C(=O)N(C)C)n(CCF)c3C[C@H]2CN1C(=O)c1ccccc1,u,4.1%,25.1µM*
O=C(CSc1nnc(-c2ccco2)n1Cc1ccccc1)c1ccc(F)cc1,u,-10.0%,25.1µM*
CCCCNc1nc2c(c(=O)n(Cc3ccc(Cl)c(Cl)c3)c(=O)n2C)n1C,x,-7.9%[10.9 µM],x
COC(=O)[C@@]1(Cc2ccc(F)cc2)[C@H]2c3cc(C(=O)N(C)C)n(Cc4cccc5ccccc45)c3C[C@H]2CN1C(=O)c1ccccc1,u,-14.2%,15.8µM*
Cc1ccccc1C(=O)N(Cc1sccc1C)C1CCS(=O)(=O)C1 (centres undefined),x,4.0%[10.9 µM],x
CCN(Cc1ccccc1)C(=O)Cn1ncc2c(=O)oc3ccc(C)cc3c21,x,-3.0%[10.9 µM],x
CCCCCCCCCCCCCCCCCC(=O)OC(CC(=O)O)C[N+](C)(C)C (centres undefined),x,-25.5%,x
O=C1CCc2cc(S(=O)(=O)N3CCC(C(=O)NC4CCCC4)CC3)ccc2N1,2.6%,-1.9%,4.7%
CN(C)c1ccc(-c2cncnc2-n2ccnc2)cc1,0.7%,u,2.6%
CCC(C)(C)n1nnnc1C(C(C)C)N1CCSCC1 (centres undefined),u,-3.9%,6.31µM*
CCCC(CCC)C(=O)Nc1cc(-c2cn3cccnc3n2)ccc1OC,x,-11.9%[10.9 µM],x
CCOc1ccc(-c2nnc3sc(COc4ccc(C)cc4)nn23)cc1,u,11.5%,20µM*
COc1ccccc1CN1CCCC2(CCN(C(=O)c3c(C)noc3C)CC2)C1,7.1%,x,27.8%
Cc1cc(C)nc(-n2nc(C)cc2Nc2ccccc2)n1,9.0%,-16.5%,13.6%
COc1ccc2cc(CN(Cc3ccco3)C(c3nnnn3C3CCCCC3)C(C)C)c(=O)[nH]c2c1 (centres undefined),u,0.8%,u
Cc1cccc(C(=O)N2c3ncnn3C3(CCCCC3)[C@@H]3CCCC[C@@H]32)c1,x,-8.8%[10.9 µM],x
COc1cccc(Cn2c(=O)n(Cc3ccccc3)c(=O)c3c2c2cc(OC)ccc2n3C)c1,x,8.4%[10.9 µM],x
Cc1cccc(-c2nc(C#N)c(N3CCCCCC3)o2)c1,25.1µM*,-17.8%,23.4%
COc1ccc(-n2nc(C(=O)N3CCCCC3)c3c4ccccc4n(C)c3c2=O)cc1Cl,x,-1.6%[10.9 µM],x
CCc1nc(N2CCCCC2C)c2oc3ccccc3c2n1 (centres undefined),u,-23.3%,20µM*
CCOc1ccc2[nH]c(=O)c(CN(Cc3ccco3)C(CC)c3nnnn3Cc3ccccc3)cc2c1 (centres undefined),x,-24.2%,6.5%
CCCCC[C@H](O)/C=C\[C@H]1[C@H](C/C=C\CCCC(=O)O)[C@@H](O)C[C@H]1O (tested in a mixture with another compound),u,11.4%[16.8 µM],12.6µM*
Cc1ccc(C(=O)CSc2nc3cc(C(=O)NC4CCCC4)ccc3c(=O)n2CC2CCCO2)c(C)c1 (centres undefined),x,18.5%[10.9 µM],x
O=C(c1cc(C(F)(F)F)cc(C(F)(F)F)c1)N1CCC2(CCN(Cc3ccncc3)CC2)CC1,u,x,16.7%
